Out of some 3,600 compounds screened, about 900 (25%) were called active. No rule for the calls is given here. A selection follows. Results with a measured potency or affinity are listed apart.
These compounds were tested against Protein Tat (Human immunodeficiency virus type 1 group M subtype B (isolate HXB2)) (UniProt P04608) (assay: inhibitors of Tat binding to TAR RNA, dose response, counter-screen for Vif-APOBEC3G degradation inhibitor project, biochemical, fluorescence polarization, FAM-labeled TAR RNA (AID 1117361)). Details: outcome: dose series up to 100 µM unless noted; series mostly up to 100 µM.
With `Cc1cc2oc(=O)cc(C)c2c(=O)o1` the outcome was “inactive”.
For `CS(=O)(=O)N1CCc2cc(C(=O)OCC(=O)c3ccccc3)ccc21`, the outcome was “inactive”.
`CCOC(=O)c1c(NC(=O)Cn2cc([N+](=O)[O-])cn2)sc2c1CCC2` was tested, and the outcome was “inactive”.
In the case of `CCOC(=O)c1c(NC(C)=O)sc2c1CCCNC2=O`, the outcome is reported as “inactive”.
`COc1ccc(C)cc1NC(=O)C1CC(=O)OC12CCCCC2` (stereo unspecified) was tested, and the outcome was “inactive”.
`Nc1c(S(=O)(=O)c2ccccc2)c2nc3ccccc3nc2n1/N=C/c1ccco1` was tested, and the outcome was “inactive”.
For `Cc1cccc(S(=O)(=O)c2c(N)n(/N=C/c3ccco3)c3nc4ccccc4nc23)c1`, the outcome was “inactive”.
For `CC(=O)N1c2c(cc(Br)cc2S(=O)(=O)N2CCOCC2)CC1C` (stereo unspecified), the outcome was “inactive”.
With `COc1ccc2cc(C(c3nnnn3C3CCCC3)N3CCc4ccccc4C3)c(=O)[nH]c2c1` (stereo unspecified) the outcome was “inactive”.
With `CCC(C)(C)n1nnnc1C(c1cc2cc(C)ccc2[nH]c1=O)N1CCCc2ccccc21` (stereo unspecified) the outcome was “inactive”.
For `COC(=O)c1ccc(S(=O)(=O)N2CCN(CCO)CC2)n1C`, the outcome was “inactive”.
For `O=C1c2c(O)ccc(O)c2C(=O)c2c(NCCNCCO)ccc(NCCNCCO)c21`, the outcome was “inactive”.
In the case of `COC(=O)COc1ccc2c(c1C)O/C(=C\c1ccco1)C2=O`, the outcome is reported as “inactive”.
In the case of `O=C(O)COc1ccc(NC(=O)c2ccco2)cc1`, the outcome is reported as “inactive”.
In the case of `COc1ccc(NC(=O)c2ccc(-n3cccn3)nc2)cc1`, the outcome is reported as “inactive”.
With `COc1ccccc1C1CC(=O)Nc2c1c(=O)n(C)c(=O)n2C` (stereo unspecified) the outcome was “inactive”.
With `CC(=O)Nc1nnc(-c2c(-c3c(Cl)cccc3Cl)noc2C)o1` the outcome was “inactive”.
`O=C(Nc1nnc(C2CC2)s1)c1ccc(S(=O)(=O)c2ccccc2)cc1` was tested, and the outcome was “inactive”.
In the case of `CC12CCC(C(=O)NCCN3CCCCC3)(CC1=O)C2(C)C` (stereo unspecified), the outcome is reported as “inactive”.
With `CC(C)C(C)NC(=O)COc1ccc(S(=O)(=O)N2CCOCC2)cc1Cl` (stereo unspecified) the outcome was “inactive”.
For `Clc1cccc(Cl)c1Cn1nnc(-c2cccs2)n1`, the outcome was “inactive”.
With `COc1ccc(N(C(=O)COc2ccccc2OC)S(=O)(=O)c2ccc(C)cc2)cc1` the outcome was “inactive”.
With `O=C(CSc1nnnn1-c1ccccc1)Nc1nsc(-c2ccccc2)n1` the outcome was “inactive”.
With `NC(=O)c1ccc(-n2nnnc2SCC(=O)Nc2ccccc2-c2ccccc2)cc1` the outcome was “inactive”.
With `Cc1cc2cc(C=O)c(Cl)nc2cc1C` the outcome was “inactive”.
`Cc1ccccc1OCC(=O)NCC1CCCO1` (stereo unspecified) was tested, and the outcome was “inactive”.
For `CCOc1cccc(SCc2noc(C(=O)NCC3CCCO3)c2C(=O)O)c1` (stereo unspecified), the outcome was “inactive”.
In the case of `Cc1cc2ncn(C(=O)N3CCOCC3)c2cc1C`, the outcome is reported as “inactive”.
In the case of `O=C(CN1C(=O)NC2(CCCC2)C1=O)Nc1nc(-c2ccc(F)cc2)cs1`, the outcome is reported as “inactive”.
In the case of `CCOc1ccc(N2C(=O)c3ccccc3C2O)cc1` (stereo unspecified), the outcome is reported as “inactive”.
With `COc1ccc(CN2C(=O)c3ccccc3C2C(=O)NCc2cccnc2)c(OC)c1` (stereo unspecified) the outcome was “inactive”.
With `C/C(=N\NC(=O)c1ccc(NS(=O)(=O)c2cccs2)cc1)c1ccccc1` the outcome was “inactive”.
For `Cc1ccc(CN2C(=O)CCC2C(=O)N2CCN(c3ccc(F)cc3)CC2)cc1` (stereo unspecified), the outcome was “inactive”.
With `CC(=O)n1c(Cl)c(NC(=O)CCl)c2ccccc21` the outcome was “inactive”.
`CC(NC(=O)C(NS(=O)(=O)c1cccs1)C(C)C)c1ccc(S(N)(=O)=O)cc1` (stereo unspecified) was tested, and the outcome was “inactive”.
In the case of `Cc1cc(C)cc(NCCC#N)c1`, the outcome is reported as “inactive”.
For `CCOC(=O)CC1Sc2ccccc2NC1=O` (stereo unspecified), the outcome was “inactive”.
With `Cc1cc(C)n(Cc2ccc(NC(=O)c3nn(C)cc3[N+](=O)[O-])cc2)n1` the outcome was “inactive”.
With `Cc1ccc2[nH]c(=O)c(CN(Cc3cccnc3)C(=O)c3ccncc3)cc2c1` the outcome was “inactive”.
For `COC(=O)Nc1sc2nc(C)cc(C)c2c1-n1cccc1`, the outcome was “inactive”.
With `O=C(COc1ccc([N+](=O)[O-])cc1)NC(C(=O)O)C(O)c1cccc([N+](=O)[O-])c1` (stereo unspecified) the outcome was “inactive”.
With `CCn1c(COc2ccc(=O)n(-c3ccccc3)n2)nnc1SCc1ccc(C)cc1` the outcome was “inactive”.
For `CCc1ccc(NC(=O)C(C)Oc2nnc(-c3cccs3)c(-c3cccs3)n2)cc1` (stereo unspecified), the outcome was “inactive”.
With `Cc1ccccc1SCc1noc(C(=O)NC(C)C)c1C(=O)O` the outcome was “inactive”.
For `CN(Cc1cccs1)C(=O)Cn1cnc2ccccc2c1=O`, the outcome was “inactive”.
`COc1ccc([N+](=O)[O-])cc1CSc1nnc(NC(C)=O)s1` was tested, and the outcome was “inactive”.
With `COCCSc1nnc(NC(=O)Cc2ccccc2OC)s1` the outcome was “inactive”.
In the case of `Oc1ccc(/C=C/c2cnccn2)cc1`, the outcome is reported as “inactive”.
`Cc1ccc(C)c(S(=O)(=O)Nc2ccc3scnc3c2)c1` was tested, and the outcome was “inactive”.
With `O=C(Nc1nncs1)c1c(F)c(F)c(F)c(F)c1F` the outcome was “inactive”.
For `O=C(CN(C1CCCCC1)S(=O)(=O)c1ccccc1)N1CCCC1`, the outcome was “inactive”.
With `Cc1nc2ccccn2c1/C(O)=C1\C(=O)C(=O)N(CCCn2ccnc2)C1c1ccncc1` (stereo unspecified) the outcome was “inactive”.
`CCN(CC)CCCN1CC(O)=C(c2nc3ccccc3s2)C1=N` was tested, and the outcome was “inactive”.
`Cc1cc(Nc2ccc(C)c(C)c2)n2nc(C)nc2n1` was tested, and the outcome was “inactive”.
In the case of `O=S(=O)(Nc1ccc(N2CCOCC2)cc1)c1ccccc1`, the outcome is reported as “inactive”.
With `Cc1cc(C(=O)N2CCOCC2)n(-c2ccccc2)n1` the outcome was “inactive”.
With `Cc1nn(-c2c(Cl)cc(Cl)cc2Cl)c(=O)c2ccccc12` the outcome was “inactive”.
For `CC(Sc1nnnn1-c1ccccc1)C(=O)Nc1ccc(Cl)cn1` (stereo unspecified), the outcome was “inactive”.
In the case of `O=C(CN1C(=O)C2CC=CCC2C1=O)OCCN1C(=O)c2ccccc2C1=O` (stereo unspecified), the outcome is reported as “inactive [at 50 µM]”.
With `Cc1ccc(CCNC(=O)C2CCC(=O)N2C2CCCC2)cc1` (stereo unspecified) the outcome was “inactive”.
`Cc1c(NS(=O)(=O)c2cccc(C(=O)NCc3ccncc3)c2)c(=O)n(-c2ccccc2)n1C` was tested, and the outcome was “inactive”.
`O=S(=O)(NCc1ccccc1Cl)c1cnc[nH]1` was tested, and the outcome was “inactive”.
For `CNC(=S)N(Cc1ccc(OC)cc1)C1CC(=O)N(c2ccc(Cl)cc2)C1=O` (stereo unspecified), the outcome was “inactive”.
With `COc1ccc2cc(C(=O)Nc3ccc(O)cc3)sc(=O)c2c1OC` the outcome was “inactive”.
With `CCN1CCN(Cc2ccc(NC(=O)Nc3ccccc3)cc2)CC1` the outcome was “inactive”.
In the case of `CCCC(=O)NNC(=O)Nc1ccccc1`, the outcome is reported as “inactive”.
With `O=C(NCC1CCCO1)c1c(O)c2c([nH]c1=O)CCCC2` (stereo unspecified) the outcome was “inactive”.
For `CC[n+]1c(/C=C2\C=C(C)CC(C)(C)C2)sc2ccccc21`, the outcome was “inactive”.
With `CCC(C)NC(=O)CSc1ccc(S(=O)(=O)N2CCN(Cc3ccccc3)CC2)cn1` (stereo unspecified) the outcome was “inactive”.
In the case of `Cc1csc(NC(=O)CCSCCc2ccccn2)n1`, the outcome is reported as “inactive”.
`CCOc1ccc(NC(=S)/C(=C(\[O-])c2ccc(C)c([N+](=O)[O-])c2)[n+]2ccccc2)cc1` was tested, and the outcome was “inactive”.
`C=C(C)COc1ccc2c(C)c(C)c(=O)oc2c1OCC(=C)C` was tested, and the outcome was “inactive”.
With `COc1ccc(NC(=O)CN(C)S(=O)(=O)c2ccc3c(c2)CCC(=O)N3)c(OC)c1` the outcome was “inactive”.
With `CCC(Sc1nc2c(c(=O)n1CC)SC(C)C2)C(=O)OC` (stereo unspecified) the outcome was “inactive”.
`Cn1c(SCC(=O)N2CCCC2)nc2ccccc2c1=O` was tested, and the outcome was “inactive”.
`Cc1noc(NS(=O)(=O)c2ccc(NC(=O)CSc3nnc(-c4ccccc4)n3C3CCCCC3)cc2)c1C` was tested, and the outcome was “inactive”.
With `CC(=O)NCCn1c(SCC(=O)Nc2ccc(C)cc2)nc2ccccc2c1=O` the outcome was “inactive”.
`Cc1nc(NCc2ccccc2)c2cc[nH]c2n1` was tested, and the outcome was “inactive”.
In the case of `Cc1cc(C)n(CC(O)CN2c3ccccc3Sc3ccccc32)n1` (stereo unspecified), the outcome is reported as “inactive”.
For `CC1CCCCN1Cc1ccc(N(C)C)cc1` (stereo unspecified), the outcome was “inactive”.
For `O=C(Nc1ccccc1)c1ccc2nc(-c3ccco3)c(-c3ccco3)nc2c1`, the outcome was “inactive”.
`Cc1ccc(C(=O)Nc2cccnc2)cc1NC(=O)c1ccco1` was tested, and the outcome was “inactive”.
For `O=C(Nc1cccc(C(F)(F)F)c1)c1cccnc1NCCc1ccccc1`, the outcome was “inactive”.
For `O=C(NN=C1CCCC1)C(=O)Nc1cccc(C(F)(F)F)c1`, the outcome was “inactive”.
With `COC(=O)C1=C(C)Nc2ncnn2C1c1ccc(OC(=O)c2ccccc2)cc1` (stereo unspecified) the outcome was “inactive”.
In the case of `CC(=O)c1ccccc1NC(=O)COC(=O)CN1C(=O)C2CCCCC2C1=O` (stereo unspecified), the outcome is reported as “inactive”.
With `COCCn1c(-c2ccc(OC)cc2)nc2ccccc21` the outcome was “inactive”.
In the case of `N#Cc1cn(CCOc2ccccc2F)c2ccccc12`, the outcome is reported as “inactive”.
With `Cc1ccc(C(=O)N2c3ccc(F)cc3CCC2C)o1` (stereo unspecified) the outcome was “inactive”.
In the case of `COC(=O)COc1ccc(S(=O)(=O)NCc2ccco2)cc1Cl`, the outcome is reported as “inactive”.
`CC(Cc1c[nH]c2ccccc12)C(=O)NCc1ccco1` (stereo unspecified) was tested, and the outcome was “inactive”.
For `CN(C)CCNc1oc(COc2ccc(Cl)cc2)nc1C#N`, the outcome was “inactive”.
`O=C(NNC(=O)c1cc(OCC(F)(F)F)ccc1OCC(F)(F)F)c1cccc(C(F)(F)F)c1` was tested, and the outcome was “inactive”.
With `Cc1cc(-n2c(C)cc(C(=O)COC(=O)CN=C3NS(=O)(=O)c4ccccc43)c2C)no1` the outcome was “inactive”.
For `O=C1CCCC2=C1C(c1ccsc1)CC(=O)N2c1ccccc1` (stereo unspecified), the outcome was “inactive”.
`COC(=O)C1(C(=O)OC)NOC2C(=O)N(c3ccccc3)C(=O)C21` (stereo unspecified) was tested, and the outcome was “inactive”.
In the case of `COc1ccc(OCCOC(=O)c2cc(S(=O)(=O)N3CCOCC3)c(Cl)cc2Cl)cc1`, the outcome is reported as “inactive”.
For `O=C(c1cccc(S(=O)(=O)N2CCCC2)c1)N1CCOCC1`, the outcome was “inactive”.
`COc1ccc(CN2CCSCC2)cc1C` was tested, and the outcome was “inactive”.
In the case of `CN(CCO)c1cc(Sc2nc3ccccc3s2)c2nonc2c1[N+](=O)[O-]`, the outcome is reported as “inactive”.
In the case of `CCC(=O)OCCNc1cc(Sc2nc3ccccc3[nH]2)c2nonc2c1[N+](=O)[O-]`, the outcome is reported as “inactive”.
`O=[N+]([O-])c1c(Nc2ccccc2O)cc(Cl)c2nonc12` was tested, and the outcome was “inactive”.
`O=C(O)c1cc(Nc2cc(Cl)c3nonc3c2[N+](=O)[O-])ccc1O` was tested, and the outcome was “inactive”.
In the case of `C=CCSc1nnc(-c2ccc(Cl)cc2Cl)o1`, the outcome is reported as “inactive”.
With `O=C1N=NC2=C1c1c3ccccc3c(O)n1CC2` the outcome was “inactive”.
In the case of `N#CC1=C(Nc2ccccc2)SC=C(c2ccc(Br)cc2)N=C1N1CCOCC1`, the outcome is reported as “inactive”.
For `Cc1onc(-c2ccccc2Cl)c1C(=O)N1CCN(c2cccc(Cl)c2)CC1`, the outcome was “inactive”.
`CC(NC(=O)CN(C)Cc1nc2ccccc2c(=O)[nH]1)c1ccccc1` (stereo unspecified) was tested, and the outcome was “inactive”.
With `COc1ccc(CC(=O)OCn2nnc3ccccc3c2=O)cc1` the outcome was “inactive”.
For `Cc1ccc(CNC(=O)C2CCCN(S(=O)(=O)c3cnc[nH]3)C2)cc1` (stereo unspecified), the outcome was “inactive”.
For `COCCn1c(SCC(=O)N2CCC(C)CC2)nc2ccccc2c1=O`, the outcome was “inactive”.

— PubChem BioAssay AID1117361 (Southern Research Institute, 2015)
